# Target: CEP55
# Test: pooled miR-30 sensor sort-seq; sequence = guide strand
# Conditions: shRNA
# Note: reference of the scale not given here.
row,Sequence,sensor-assay potency score (higher = more potent)
1,TAACCCATTAGCAATAACCTGA,-0.42
2,TTTATTGATGAGTTGAAGCAGT,-0.0395
3,TTAACAATTTTAGCTAAGCAGA,-1.37
4,TTTGTGAATACAACAGCTGATT,-0.95
5,TTGATAAGCATTCTTCTCCTTC,0.207

# Target: CETN1
# Test: as above
# Conditions: shRNA
row,Sequence,sensor-assay potency score (higher = more potent)
1,TCATTGAAGCTGATCTTCCCCG,-0.662
2,TTTTGAACGAGATCTTCCCGGT,0.317
3,AGCTTCGTCGATCATCTCCTGC,-1.15
4,TTAGGTGCCACCTTTCTCTTTT,0.187
5,TTTTTGAACGAGATCTTCCCGG,0.117
6,TTCCCGAACTTCTTGCTTCTGA,0.00399
7,TTCGTCGATCATCTCCTGCAGC,-0.572
8,TTCTCGGACATCTTCTGCGTCA,-0.598
9,TTCTTCTTTGGTGTCCTTCTCG,0.166
10,TAGATCTAGACAAATTATGGGG,-0.0246
11,TTGAAGCTGATCTTCCCCGTGC,0.267
12,TTTGGTGTCCTTCTCGGACATC,-1.04
13,TCATCGTCATCAAAGAGCCTGA,-0.321
14,AACTTCTTGCTTCTGATCCTCA,-0.468
15,ATCAGCTTCGTCGATCATCTCC,-0.374
16,ATTGAAGCTGATCTTCCCCGTG,-0.49
17,TTGCTTCTGATCCTCAGTGAGC,-1.03
18,TATTGAACTAGAGATATGGAAA,-1.01
19,TTCAGGATTTCTTCTTTGGTGT,-0.547
20,ATCCCGATCAGCTTCGTCGATC,-1.43
21,TTTCTCTTTTGGCCGGTGGAGG,-1.52
22,TCTTCTTTGGTGTCCTTCTCGG,-0.36
23,TCTTGCTTCTGATCCTCAGTGA,0.681
24,TTCGCGTCGATGGTCCCACTTC,-0.957

# Target: CFHR1
# Test: as above
# Conditions: shRNA
row,Sequence,sensor-assay potency score (higher = more potent)
1,TTGCACAGTATCACCTTCCAGA,-0.325
2,TTTACACACAAATTCAGCTGAT,0.481
3,TTACACACAAATTCAGCTGATT,-0.226
4,TTTCCCGTAGAATCTTTGCATT,-1.19
5,TGAAATTAAGAACTGATTTAAT,-1.22
6,TATATGAGCATTTTGTACTGTG,0.209
7,TACTCATCTGTCTCGACAGTAT,-0.805
8,TAATTTGCACAGTATCACCTTC,0.283
9,TCTGTCTCGACAGTATATGAGC,-1.41
10,TTAAGAACTGATTTAATACTAA,-0.326

# Source: the OligoGym collection
